Measurements as given in the supplement of paper PMC9446081.
The whole screen tested about 39,000 compounds, of which about 220 (0.56%) showed activity. The sample holds actives, similar compounds and a random draw of the others, so the mix is not that of the screen.

Tested on: Escherichia coli K-12 BW25113
Test: relative growth (OD600 normalised to plate interquartile mean) (fraction); higher = less growth inhibition, active = 0.2 or less
Conditions: 50 µM; LB; incubation time: overnight (16-24 h)
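Note: Wild-type cells incubated without shaking, value is the mean of two biological replicates.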

| Compound | relative growth |
| --- | --- |
| Nc1ncn([C@@H]2C[C@H](O)[C@@H](CO)O2)c(=O)n1 | 0.907 (inactive) |
| O=c1c(O[C@@H]2O[C@H](CO)[C@@H](O)[C@H](O)[C@@H]2O[C@H]2OC[C@](O)(CO)[C@H]2O)c(-c2ccc(O)c(O)c2)oc2cc(O)cc(O)c12 | 1.02 (inactive) |
| C=CC(=O)NCCc1ccncc1 | 1.05 (inactive) |
| C[C@@H]1CN([C@@H](C)CO)C(=O)c2cc(NS(=O)(=O)c3ccc(Cl)cc3)ccc2O[C@@H](C)CCCCO[C@H]1CN(C)Cc1ccncc1 | 1.01 (inactive) |
| Cc1ccc(S(=O)(=O)N(C)C[C@H]2Oc3cc(C#Cc4ccncc4)ccc3S(=O)(=O)N([C@@H](C)CO)C[C@H]2C)cc1 | 1.04 (inactive) |
| NC[C@H]1OB(O)c2c(OCCO)ccc(Cl)c21 | 0.982 (inactive) |
| C[C@@H]1CCCCO[C@H](CN(C)S(=O)(=O)c2ccc(Cl)cc2)[C@H](C)CN([C@@H](C)CO)C(=O)c2cc(NC(=O)c3ccncc3)ccc2O1 | 0.997 (inactive) |
| COc1ccc(NC(=O)Nc2ccc3c(c2)C(=O)N([C@@H](C)CO)C[C@H](C)[C@H](CN(C)C(=O)Nc2ccc4c(c2)OCO4)OCCCC[C@@H](C)O3)cc1 | 1.04 (inactive) |
| CCCC[P+](CCCC)(CCCC)Cc1ccc(NC(=O)[C@H](Cc2ccc3ccccc3c2)N/C(=N/C2CCCCC2)NC2CCCCC2)cc1 | 0.0326 (active) |
| CN(C)C1C(O)=C(C(N)=O)C(=O)C2(O)C(O)=C3C(=O)c4c(O)cccc4C(C)(O)C3C(O)C12.Cl (stereo unspecified) | 0.0578 (active) |
| Oc1ccc(Cl)c2cccnc12 | 0.0534 (active) |
| CN1C(=O)c2cc(NC(=O)c3cccs3)ccc2OC[C@H]2O[C@H](CC(=O)NCC(F)(F)F)CC[C@H]21 | 1 (inactive) |
| CO[C@H]1CN(C)C(=O)c2cc(NC(C)=O)ccc2OC[C@@H](C)N(S(=O)(=O)c2cn(C)cn2)C[C@@H]1C | 1.01 (inactive) |
| C[C@H]1CN([C@@H](C)CO)C(=O)Cc2cc(NC(=O)Cc3ccccc3)ccc2O[C@@H]1CN(C)S(=O)(=O)c1ccccc1 | 0.993 (inactive) |
| Cc1cn([C@H]2CC[C@@H](CO)O2)c(=O)[nH]c1=O | 0.531 (inactive) |
| COC(=O)C1=C[C@@H](O)[C@@H](O)[C@H](O[C@@H]2O[C@H](COC(=O)/C=C/c3ccccc3)[C@@H](O)[C@H](O)[C@H]2O)C1 | 0.984 (inactive) |
| CC1(C)SC2C(NC(=O)COc3ccccc3)C(=O)N2C1C(=O)[O-].[K+] (stereo unspecified) | 0.598 (inactive) |
| C[C@@H]1CCCCO[C@@H](CN(C)S(=O)(=O)c2cccs2)[C@@H](C)CN([C@H](C)CO)C(=O)c2cc(NC(=O)Nc3ccccc3)ccc2O1 | 1.02 (inactive) |
| CC1=C(C(=O)O)N2C(=O)C(NC(=O)C(N)C3=CCC=CC3)C2SC1 (stereo unspecified) | 1.07 (inactive) |
| C[C@@H]1CN([C@@H](C)CO)C(=O)c2cc(NC(=O)Nc3ccc(C(F)(F)F)cc3)ccc2O[C@@H]1CN(C)S(=O)(=O)c1ccc(Cl)cc1 | 1.04 (inactive) |
| C[C@H]1CCCCO[C@@H](CN(C)S(=O)(=O)c2ccc(Cl)cc2)[C@@H](C)CN([C@@H](C)CO)C(=O)c2cc(NC(=O)NC3CCCCC3)ccc2O1 | 1 (inactive) |

| Compound | relative growth |
| --- | --- |
| CCCCCCCCCCCCCCCC[N+](C)(C)CCN(Cc1ccc(OC)cc1)c1ncccn1 | 0.555 (inactive) |
| Cc1cn([C@H]2C[C@H](N=[N+]=[N-])[C@@H](CO)O2)c(=O)[nH]c1=O | 0.048 (active) |
| O=C(Nc1cc(Cl)cc(Cl)c1O)c1c(O)c(Cl)cc(Cl)c1Cl | 0.565 (inactive) |
| CN(C)CCN1CCc2ncc(Cn3cncn3)n2CC1 | 0.99 (inactive) |
| CC(=O)OCC1=C(C(=O)[O-])N2C(=O)C(NC(=O)CSc3ccncc3)C2SC1.[Na+] (stereo unspecified) | 0.797 (inactive) |
| CCCN(C)C[C@@H]1OCCCC[C@@H](C)Oc2ccc(NC(=O)Nc3ccccc3)cc2C(=O)N([C@H](C)CO)C[C@@H]1C | 1.01 (inactive) |
| CN(C)C(=O)C[C@H]1C=C[C@H](NC(=O)C2CCOCC2)[C@H](CO)O1 | 1.01 (inactive) |
| CCC1OC(=O)C(C)C(OC2CC(C)(OC)C(O)C(C)O2)C(C)C(OC2OC(C)CC(N(C)C)C2O)C(C)(O)CC(C)C(=O)C(C)C(O)C1(C)O.CCCCCCCCCCCCCCCCCC(=O)O (stereo unspecified) | 0.665 (inactive) |
| C[C@@H]1CN([C@@H](C)CO)C(=O)Cc2cc(NC(=O)C3CCCCC3)ccc2O[C@H]1CN(C)C(=O)Nc1cccc2ccccc12 | 1.01 (inactive) |
| CO[C@@H]1CN(C)C(=O)c2ccc(NS(C)(=O)=O)cc2OC[C@H](C)N(S(C)(=O)=O)C[C@H]1C | 0.991 (inactive) |
| O=C1C[C@]2(c3ccc([N+](=O)[O-])cc3)C(=O)N(C3CC3)c3cc(CO)ccc3[C@H]2N1CC12CC3CC(CC(C3)C1)C2 | 1.01 (inactive) |
| CCCC[C@@H](O)c1ccccc1 | 0.992 (inactive) |
| NC1(C(=O)O)CC1 | 0.988 (inactive) |
| CN[C@H]1CN(c2ccc3c(=O)c(C(=O)O)cn(-c4nccs4)c3n2)C[C@@H]1OC | 0.0372 (active) |
| CON=C(C(=O)NC1C(=O)N2C(C(=O)OCOC(=O)C(C)(C)C)=C(C=Cc3scnc3C)CSC12)c1csc(N)n1 (stereo unspecified) | 0.0492 (active) |
| CCCCCOc1ccc(-c2ccc(-c3ccc(C(=O)N[C@H]4C[C@@H](O)[C@@H](O)NC(=O)[C@@H]5[C@@H](O)[C@@H](C)CN5C(=O)[C@H]([C@@H](C)O)NC(=O)[C@H]([C@H](O)[C@@H](O)c5ccc(O)cc5)NC(=O)[C@@H]5C[C@@H](O)CN5C(=O)[C@H]([C@@H](C)O)NC4=O)cc3)cc2)cc1 | 1.12 (inactive) |
| C(=C\c1ccccc1)/CSc1ncnc2c1oc1ccccc12 | 1.02 (inactive) |
| C[C@@H]1CCCCO[C@H](CN(C)S(=O)(=O)c2ccccc2)[C@H](C)CN([C@@H](C)CO)C(=O)c2cc(NC(=O)Nc3ccc(C(F)(F)F)cc3)ccc2O1 | 1 (inactive) |
| Cc1cc(=O)c(C(=O)N[C@@H](C(=O)N[C@@H]2C(=O)N3C(C(=O)O)=C(CSc4nnnn4C)CS[C@H]23)c2ccc(O)cc2)c[nH]1 | 0.0389 (active) |
| N[C@@H]1CN(c2c(F)cc3c(=O)c(C(=O)O)cn([C@@H]4C[C@@H]4F)c3c2Cl)CC12CC2 | 0.0347 (active) |
